Laboratory results reported in PubChem BioAssay (NCI).
Values joined by “and” are separate entries in the source; they are usually repeats but may differ in a detail not shown here. Equal entries are not always repeated. Compounds without any hit were thinned out: in the full panel of roughly 79,000, 15% have a hit. Active and inactive are the calls of the source. No stated cut-off is given here; in the data, active means growth inhibition above about 70%; inactive means the rest.

Legend:
[1] = NCI Yeast Anticancer Drug Screen. Data for the rad50 strain (AID 155);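 further: 0% = growth of vehicle-only cultures of the same strain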; conditions: S. cerevisiae rad50 strain growth inhibition, stronger effect = higher value; at 50.0 µM unless noted
Outline: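 Cells are treated with compound, grown, and their growth is then scored against vehicle-only cultures of the same repair-deficient yeast strain.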

[2] = NCI Yeast Anticancer Drug Screen. Data for the mec2-1 strain (AID 157); conditions: S. cerevisiae mec2-1 strain, stronger effect = higher value; at 50.0 µM unless noted
Outline: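 Readout is yeast growth inhibition, normalised to vehicle-treated controls, in the mec2-1 strain exposed to compound.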

[3] = NCI Yeast Anticancer Drug Screen. Data for the sgs1 mgt1 strain (AID 161);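 further: 0% = growth of cultures given vehicle only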; conditions: S. cerevisiae sgs1 mgt1 strain, stronger effect = higher value; at 50.0 µM unless noted
Outline: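 Compounds are added to genetically altered yeast, and growth is compared with cultures given vehicle alone to give percent inhibition.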

[4] = NCI Yeast Anticancer Drug Screen. Data for the cln2 rad14 strain (AID 165);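 further: 0% = growth equal to vehicle treated cultures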; conditions: S. cerevisiae cln2 rad14 strain, stronger effect = higher value; at 50.0 µM unless noted
Outline: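 Relative to vehicle controls, growth inhibition of compound-treated cln2 rad14 yeast was recorded.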

[5] = NCI Yeast Anticancer Drug Screen. Data for the bub3 strain (AID 167); conditions: S. cerevisiae bub3 mutant strain, stronger effect = higher value; at 50.0 µM unless noted
Outline: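 Part of a panel of yeast mutants defective in DNA damage repair or cell cycle regulation. Each strain is grown with compound, and inhibition is calculated relative to solvent-treated cultures.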

[6] = NCI Yeast Anticancer Drug Screen. Data for the mlh1 rad18 strain (AID 175); conditions: S. cerevisiae mlh1 rad18 strain growth inhibition, stronger effect = higher value; at 50.0 µM unless noted
Outline: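 Test agents were incubated with a yeast strain of defined genotype (DNA damage repair defect). Inhibition of growth was derived by comparison with vehicle-exposed cultures.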

Measured: growth inhibition

Nc1nc2c(ncn2-c2ccc(Br)cc2)c(=O)[nH]1
inactive: [1] 15.2% | [2] -1.6% | [3] 20.9% | [4] 32.1% | [5] -4.8% | [6] 59.8%

CCc1ccc(NS(=O)(=O)c2ccc(OC)cc2)cc1
inactive: [1] 37.9% | [2] 63.5% | [4] 25.9% | [5] 43.4%
active: [3] 80.2% | [6] 75.7%

CN(C)CCl
inactive: [1] -1.4% | [2] -28.2% | [3] -12.4% | [4] -4.1% | [5] -15.5% | [6] -13.1%

CC(C)(C)CC(=O)NC1CCCCC1
inactive: [1] -6.55% | [2] -5.8% | [3] 12.2% | [4] -23.1% | [5] 3.4% | [6] 13.7%

C=C[C@@]1(C)C=C2CC[C@@H]3[C@](C)(CCC[C@@]3(C)C(=O)O)[C@H]2CC1
inactive: [1] 67.5% | [2] 37.8% | [3] 31.3% | [4] 52.1% | [5] 35.1% | [6] 55.2%

COC1/C=C/OC2(C)Oc3c(C)c(O)c4c(c3C2=O)C(N)=C(NC2CC2)C(=NC(=O)/C(C)=C\C=C\C(C)C(O)C(C)C(O)C(C)C(OC(C)=O)C1C)C4=O (centres undefined)
inactive: [1] 15.7% | [2] 32.7% | [3] 41.2% | [4] 49% | [5] 31.9% | [6] 33.1%

O=C(NO)Nc1ccccc1Cl
inactive: [1] 6.45% | [2] 9.45% | [3] 10.5% | [4] -1.65% | [5] -4.25% | [6] 8.9%

CC(C)(C)NNC(=O)CCn1[nH]c(=O)c(Cl)c(Cl)c1=O
inactive: [1] -0.8% | [2] -5.25% | [3] -18.9% | [4] -2.25% | [5] -16% | [6] -12.3%

O=C(c1cccs1)N(C(=S)N1CCN(c2ccccc2)CC1)C1CCCCC1
inactive: [1] -0.45% | [2] -5.9% | [3] -8% | [4] 13.4% | [5] -26.8% | [6] -10.4%

COc1ccc(N2C(=O)c3c(c4[nH]c5ccc(OC)cc5c4c4ccc(C(C)(C)C)cc34)C2=O)cc1
inactive: [1] -8.85% | [2] -7.95% | [3] 4.4% | [4] 7.2% | [5] -2.95% | [6] 26.6%

CCOC(=O)Nc1nc2ccccc2n1CN1CCCC1
inactive: [1] -4.7% | [2] -17.9% | [3] -11.3% | [4] 3.65% | [5] 22.4% | [6] 18.8%

O=c1c2cc3c(=O)n4c(cc(-c5ccccc5)c5cc(Cl)ccc54)nc3cc2nc2cc(-c3ccccc3)c3cc(Cl)ccc3n12
inactive: [1] 14.2% | [2] 5.55% | [3] 18.9% | [4] 14.2% | [5] -1.05% | [6] -9.7%

CC(O)CNC(=O)C(C)(C)O (centres undefined)
inactive: [1] 36% | [2] 13.6% | [3] 20.7% | [4] 9.65% | [5] 21.8% | [6] 18.9%

CCOC(=S)SCC(=O)CSC(=S)OCC
active: [1] 73.8%
inactive: [2] 12.1% | [3] 21.7% | [4] 9.7% | [5] 50.2% | [6] 2.15%

COc1cc(C2c3cc4c(cc3OC3(O)CCCC23)OCO4)cc(OC)c1OC (centres undefined)
inactive: [1] -0.85% | [2] 3.55% | [3] 2.45% | [4] -25.1% | [5] 3.15% | [6] -2.25%

CC(C)(C)OC(=O)c1ccccc1C(=O)c1ccccc1
inactive: [1] -0.4% | [2] -1.2% | [3] -4.8% | [4] 14.3% | [5] 9.05% | [6] -10.8%

CCCCCCCC1C(=O)OC2CC3C(C)=CC(=O)C(O)C3(C)C3C4(O)OCC23C1C(C)C4O (centres undefined)
active: [1] 91.5% | [2] 92.3% | [3] 91% | [4] 91.4% | [5] 90.2% | [6] 92.1%

CCCCC(CC)C(O)P(=O)(O)O (centres undefined)
inactive: [1] -9.2% | [2] -15.1% | [3] -9.75% | [4] -14.3% | [5] 2.8% | [6] 0.45%

[N-]=[N+]=Nc1ccc2nc(N)nc(N)c2c1
inactive: [1] -4.25% | [2] 5.7% | [3] 2.85% | [4] -33.9% | [5] -7.45% | [6] -5.2%

COC(=O)C(Br)C(Br)c1cc(OC)c(OC)c(OC)c1 (centres undefined)
inactive: [1] 48.2% | [2] 9.6% | [3] 2.3% | [4] 40% | [5] 10.4% | [6] 14.2%

O=c1cc(C(F)(F)F)[nH]c2ccc(F)cc12
inactive: [1] 1.95% | [2] -10.4% | [3] 6.4% | [4] -27.6% | [5] -27% | [6] 7.55%

Cc1ccnc(NC(=O)CCc2ccccc2)c1
inactive: [1] -11.8% | [2] -16.8% | [3] -10.3% | [4] -31.7% | [5] -13.2% | [6] -5.85%

COc1ccc(C(=O)C(=O)c2ccccc2Cl)cc1
inactive: [1] 11.4% | [2] 14.9% | [3] 9.55% | [4] 13.3% | [5] 17.8% | [6] 10.9%

CCCCCCCCCCSCC(=O)O
inactive: [1] -12.8% | [2] -24.6% | [3] -15.5% | [4] -3.3% | [5] -30.6% | [6] -29.5%

O=C(O)CCC1=Nc2cccc3cccc(c23)NC1=O
inactive: [1] 36.2% | [2] 32.2% | [3] 7.75% | [4] -3.35% | [5] 12.9% | [6] 13.9%

c1nc2nc(N3CCOCC3)nc(N3CCOCC3)c2[nH]1
inactive: [1] 11.8% | [2] -0.8% | [3] 23.9% | [4] 8.45% | [5] -17.9% | [6] 8.7%

C/C(CC1(O)C(=O)Nc2ccccc21)=N\O (centres undefined)
inactive: [1] -1.95% and -34.7% | [2] -8.5% and -46.1% | [3] -30.6% | [4] 8.6% | [5] -16.2% | [6] 6.55% and -10%

CN1CCCC1CCN (centres undefined)
inactive: [1] 0.15% | [2] -10.8% | [3] -13.8% | [4] -1% | [5] 3.9% | [6] 6.15%

CSc1ccc(C2NC(=O)NC2=O)cc1 (centres undefined)
inactive: [1] -10.2% | [2] -14.6% | [3] -1.95% | [4] -9% | [5] 4.95% | [6] -10.1%

COc1cccc(C2SCC(=O)N2c2ccc(-n3c(-c4ccccc4)nc4ccccc4c3=O)cc2)c1OC (centres undefined)
inactive: [1] 11.9% | [2] 26.4% | [3] 0.9% | [4] -9.7% | [5] 22.4% | [6] 26.9%

COc1ccccc1N=Nc1c(O)n(-c2ccccc2)c(=S)n(-c2ccccc2)c1=O
inactive: [1] 36.2% | [2] -4.55% | [3] 26.8% | [4] -9.3% | [5] -2.85% | [6] 8.9%

CCOC(=O)O/C(=C\c1ccc(OC)cc1)c1c(OC(=O)OCC)n(C(=O)OCC)c2ccccc12
inactive: [1] -13.1% | [2] -4.3% | [3] 7% | [4] 9.95% | [5] 12.7% | [6] 4.05%

CC(=O)c1ccc2c(c1)NC(=O)CC(C)N2 (centres undefined)
inactive: [1] 0.65% | [2] -1.25% | [3] 11.9% | [4] -25.6% | [5] 5.05% | [6] 0.3%

Oc1cccnc1Cl
inactive: [1] 12.9% | [2] -13.7% | [3] 17.4% | [4] 9.2% | [5] 13.7% | [6] 2.5%

CCOc1ccc(OCC)c(NC=O)c1
inactive: [1] -9% | [2] -20.1% | [3] -6.75% | [4] 8.4% | [5] -11.8% | [6] 2.95%

CCOc1cc(C=O)c2c(ccc3ccc(OC)c(OC)c32)c1OC
inactive: [6] -11.8%
active: [1] 86.5% | [2] 90.8% | [3] 84.7% | [4] 83.5% | [5] 82.4%

O=C1CCCc2[nH]ccc21
inactive: [1] -14.7% | [2] -1.2% | [3] -9.25% | [4] 64.6% | [5] 14.8% | [6] -4.55%

OCC1OC(n2cnc3c2NC=NC[C@H]3O)C(O)C1O (some centres undefined)
inactive: [1] 32.4% | [2] -3.8% | [3] 25.4% | [4] -7.55% | [5] 6.25% | [6] 25.8%

CN(C)C(=O)NCCN(CCNC(=O)N(C)C)C(=O)N(C)C
inactive: [1] -1.7% | [2] 13.2% | [3] -0.9% | [4] -28.3% | [5] -18.8% | [6] -4.15%
